tested on: Vero E6 infected with SARS-CoV-2; assay: inhibition of SARS-CoV-2 cytopathic effect; higher = more antiviral protection, active = above 15; conditions: 833.33 nM; 48 h

Row | Structure (SMILES) | inhibition of SARS-CoV-2 cytopathic effect
1 | CC(C)(C)[C@H]1CC[C@H](CC2=C(O)C(=O)c3ccccc3C2=O)CC1 [buparvaquone] | 0.32% (inactive)
2 | CN(C)CCn1cc(S(=O)(=O)c2cccc(F)c2)c2cccnc21 | -1.84% (inactive)
3 | COCCc1ccc(OCC(O)CNC(C)C)cc1 (stereo not drawn) [metoprolol] | -0.66% (inactive)
4 | CNC(=O)[C@H]1O[C@@H](n2cnc3c(NCc4cccc(I)c4)ncnc32)[C@H](O)[C@@H]1O | 0.25% (inactive)
5 | O=C(c1ccc(Nc2nccc(-c3cc4ccccc4s3)n2)cc1)N1CCC(N2CCCC2)CC1 | 2.79% (inactive)
6 | O=C(O)CCNc1cc(N2CCc3ccccc3CC2)nc(-c2cccnc2)n1 | 0.35% (inactive)
7 | COc1ccc2c(c1)[C@]13CCCC[C@@H]1[C@H](C2)N(C)CC3 [dextromethorphan] | 0.81% (inactive)
8 | CC[C@@]1(O)C(=O)OCc2c1cc1n(c2=O)Cc2cc3ccccc3nc2-1 [camptothecin] | -11.9% (inactive)

same assay, conditions: 10000 nM; 48 h

Row | Structure (SMILES) | inhibition of SARS-CoV-2 cytopathic effect
9 | COc1cc(OCc2cccc(-c3ccccc3)c2C)cc(OC)c1CN1CCCC[C@H]1C(=O)O [PD1-PDL-inhibitor-1] | 0.4% (inactive)
10 | N#CCC(=O)c1ccccc1 | -0.41% (inactive)
11 | CC(C)(C)C(=O)C(Oc1ccc(Cl)cc1)n1ccnc1 (stereo not drawn) [climbazole] | 0.15% (inactive)
12 | CCCC[C@H](NC(=O)[C@@H]1[C@@H]2[C@H](CN1C(=O)[C@@H](NC(=O)NC1(CS(=O)(=O)C(C)(C)C)CCCCC1)C(C)(C)C)C2(C)C)C(=O)C(=O)NC1CC1 [narlaprevir] | 0.24% (inactive)
13 | CNC1CCCN(c2c(F)cc3c(=O)c(C(=O)O)cn(C4CC4)c3c2OC)C1 (stereo not drawn) [balofloxacin] | 2.43% (inactive)
14 | C[C@]12CCC(=O)C=C1CC[C@@H]1[C@@H]2CC[C@@]2(C)[C@H]1CC[C@]2(O)C(=O)CO [cortodoxone] | -1.41% (inactive)
15 | O=C1N=C2SCCN2C(=O)C1Cc1ccc(Cl)cc1 (stereo not drawn) [nuclomedone] | -2.17% (inactive)
16 | Cc1ccccc1NC(=N)Nc1ccccc1C [ditolylguanidine] | -0.63% (inactive)
17 | CS(=O)(=O)c1cccc(CNc2nc(Nc3ccc4c(c3)CCC(=O)N4)ncc2C(F)(F)F)c1 | -3.75% (inactive)
18 | O=C(Nc1ccc(S(=O)(=O)Nc2nccs2)cc1)C(c1ccccc1)c1ccccc1 | -2.52% (inactive)
19 | OC[C@H]1O[C@@H](Oc2ccc(O)cc2)[C@H](O)[C@@H](O)[C@@H]1O [arbutin] | 0.83% (inactive)
20 | CN[C@H](CC(C)C)C(=O)N[C@H]1C(=O)N[C@@H](CC(N)=O)C(=O)N[C@H]2C(=O)N[C@H]3C(=O)N[C@H](C(=O)N[C@H](C(=O)O)c4cc(O)cc(O)c4-c4cc3ccc4O)[C@H](O)c3ccc(c(Cl)c3)Oc3cc2cc(c3O[C@@H]2O[C@H](CO)[C@@H](O)[C@H](O)[C@H]2O[C@H]2C[C@](C)(N)[C@H](O)[C@H](C)O2)Oc2ccc(cc2Cl)[C@H]1O | 0.87% (inactive)
21 | CN1CCC(c2c[nH]c3ccc(O)cc23)CC1 | -0.8% (inactive)
22 | O=C(NCc1ccccc1)OCCO [buramate] | 0.54% (inactive)
23 | CCCN(C/C=C/I)[C@H]1CCc2ccc(O)cc2C1 [7-hydroxy-PIPAT] | -1.39% (inactive)
24 | CN1CC[C@H](c2c(O)cc(O)c3c(=O)cc(-c4ccccc4Cl)oc23)[C@H](O)C1 [alvocidib] | -9.43% (inactive)
25 | COc1ccc(-c2nc(-c3ccc(-c4cccc(Cl)c4)o3)[nH]c2-c2ccc(OC)cc2)cc1 [neurodazine] | 1.25% (inactive)
26 | Cc1ccc(C(C)C)c(O)c1 [thymol] | -1.32% (inactive)
27 | CCCC(=O)Nc1cccc(NC(=O)c2ccccc2Br)c1 | -0.66% (inactive)
28 | O/N=C/c1cc[n+](COC[n+]2ccc(/C=N/O)cc2)cc1 [obidoxime] | -2.39% (inactive)

Row | Structure (SMILES) | inhibition of SARS-CoV-2 cytopathic effect
29 | O=C(Nc1cccc2c(=O)cc(-c3nnn[nH]3)oc12)c1ccc(OCCCCc2ccccc2)cc1 [pranlukast] | 1.15% (inactive)
30 | c1cnc(NCc2ccc(CNc3ncccn3)cc2)nc1 | -0.62% (inactive)
31 | COc1ccc(-c2nc(C(=O)N3CCN(C)CC3)sc2-c2ccc(OC)cc2)cc1 | 0.19% (inactive)
32 | N#Cc1ccnc(N2C(=O)CC[C@H]2C(=O)N(c2cncc(F)c2)[C@H](C(=O)NC2CC(F)(F)C2)c2ccccc2Cl)c1 [ivosidenib] | 3.82% (inactive)
33 | COc1cc2nccc(Oc3ccc(NC(=O)Nc4ccc(F)cc4F)c(F)c3)c2cc1OC | 5.75% (inactive)
34 | O=C1c2ccccc2-c2n[nH]c3cccc1c23 [pyrazolanthrone] | -5.91% (inactive)
35 | COc1ccc(Br)cc1S(=O)(=O)NC(=O)/C=C/c1ccccc1Cc1ccc2ccccc2c1 | -0.51% (inactive)
36 | O=C(NCc1ccc2c(c1)OCO2)c1c(Cl)cccc1Cl [alda-1] | -3.23% (inactive)
37 | CC(C)n1cnc2c(C(=O)N[C@H]3CN4CCC3CC4)cc(Cl)cc21 | -4.61% (inactive)
38 | Nc1cc(C(F)(F)F)c(-c2nc(N3CCOCC3)nc(N3CCOCC3)n2)cn1 | -3.26% (inactive)
39 | Cc1ccc(NC(=O)C2(c3ccc4c(c3)OC(F)(F)O4)CC2)nc1-c1cccc(C(=O)O)c1 [lumacaftor] | 1.24% (inactive)
40 | OCCCNc1ccccc1 [3-anilinopropan-1-ol] | 1.39% (inactive)
41 | CC(C)(C)[C@H]1CC[C@H](CC2=C(O)C(=O)c3ccccc3C2=O)CC1 [buparvaquone] | -5.12% (inactive)
42 | CN(C)CCn1cc(S(=O)(=O)c2cccc(F)c2)c2cccnc21 | -1.97% (inactive)
43 | COCCc1ccc(OCC(O)CNC(C)C)cc1 (stereo not drawn) [metoprolol] | 1.25% (inactive)
44 | CNC(=O)[C@H]1O[C@@H](n2cnc3c(NCc4cccc(I)c4)ncnc32)[C@H](O)[C@@H]1O | -2.76% (inactive)
45 | O=C(c1ccc(Nc2nccc(-c3cc4ccccc4s3)n2)cc1)N1CCC(N2CCCC2)CC1 | -18.6% (inactive)
46 | O=C(O)CCNc1cc(N2CCc3ccccc3CC2)nc(-c2cccnc2)n1 | -0.17% (inactive)
47 | COc1ccc2c(c1)[C@]13CCCC[C@@H]1[C@H](C2)N(C)CC3 [dextromethorphan] | -0.1% (inactive)
48 | CC[C@@]1(O)C(=O)OCc2c1cc1n(c2=O)Cc2cc3ccccc3nc2-1 [camptothecin] | -20.7% (inactive)
